# Sampled rows, rich in hits. Any-hit rate of the full collection: about 7.8%.
# NOMO-1 viab: STK33 inhibitor candidate reducing NOMO-1 cell viability; 37,000 tested, 7.5% active; AID 2330; inhibition, % (no concentration beside the values); NOMO-1 AML viability, CellTiter-Glo luminescence, 72 h; in the data active means inhibition above about 80%
# MITF inhib: inhibitors of MITF; TRPM1 promoter luciferase, luminescence, 24 h; inhibition, % (test concentration not listed); 37,000 tested, 0.28% active; in the data active means inhibition above about 85%;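 further: human melanocyte line stably carrying TRPM1 promoter luciferase reporter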
# PD-1 reversal: reversal of PD-1 mediated T-cell inhibition; activation, % (no concentration beside the values); primary human CD4 T cells, PD-L1 beads, CellTiter-Glo 96 h; 29,000 tested, under 10 active; AID 2316; call rule not given here;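 further: 0% = median vehicle wells and 100% = positive control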
# Shh pathway inh: blocks Sonic Hedgehog signaling. Shh-LIGHT2 Gli-luciferase reporter, 30 h. inhibition, % (concentration not given with the values). 22,000 tested, 2.1% active;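 active means mean inhibition across valid replicates above about 65%, limit read from the data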;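 further: pathway switched on by Shh-conditioned medium diluted 1 in 25 in low serum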
# The depositor's hits bear a star; ? = inconclusive; / = no result given.
SMILES,NOMO-1 viab,MITF inhib,PD-1 reversal,Shh pathway inh
Cc1ccc(S(=O)(=O)Nc2ccc3c(c2)CC(=O)N([C@@H](C)CO)C[C@@H](C)[C@@H](CN(C)CC2CC2)O3)cc1,8,5,/,-14
Cn1nc(OC(C)(C)C(=O)Oc2ccc(Cl)cc2Cl)cc1C(F)(F)F,33,-10,0,1
Cc1cc(C)c(NC(=S)NC(=O)c2ccccc2)c(C)c1,63,7,-2,/
COC(=O)c1c(NC(=O)CC2Nc3cccc4cccc(c34)NC2=O)sc2c1CCCC2 (configuration not stated),24,51,-1,/
O=C(O)C1Cc2ccccc2C1,0,-14,3,-6
COc1ccccc1C(=O)Oc1c(CN2CCOCC2)cc(Cl)c2cccnc12,109*,46,/,/
C[C@H]1CN([C@@H](C)CO)C(=O)c2cccc(NC(=O)Nc3ccccc3)c2O[C@@H]1CN(C)Cc1ccc(Oc2ccccc2)cc1,60,14,/,-10
COc1ccc(S(=O)(=O)N(C)C[C@H]2Oc3ccc(NC(=O)NC4CCCCC4)cc3CC(=O)N([C@@H](C)CO)C[C@H]2C)cc1,-5,-8,/,10
Cc1ccc(S(=O)(=O)N(C)C[C@@H]2Oc3ccc(NC(=O)CCC(F)(F)F)cc3CC(=O)N([C@H](C)CO)C[C@H]2C)cc1,-11,-1,/,-41
Cc1noc(C)c1NC(=O)Nc1cccc2c1O[C@H](CN(C)Cc1ccc(-c3ccccc3)cc1)[C@@H](C)CN([C@H](C)CO)C2=O,111*,42,-3,-27
C[C@@H]1CN([C@@H](C)CO)C(=O)Cc2cc(NC(=O)C3CC3)ccc2O[C@@H]1CN(C)Cc1ccc(C(=O)Nc2ccccc2N)cc1,82*,13,0,/
Oc1ccc(-c2nc(-c3ccc(F)cc3)c(-c3ccncc3)[nH]2)cc1,50,-28,/,74*
COc1ccc(OC)c(-n2c(CNC3CCN(Cc4ccccc4)CC3)nc3ccccc3c2=O)c1,90*,4,/,/
CCC(C)C1NC(=O)C(CC(C)C)NC(=O)C(CC(=O)O)NC(=O)C(C(C)C)NC(=O)C(CC(C)C)NC(=O)C(CC(C)C)NC(=O)C(CCC(N)=O)NC(=O)CC(CCCCCCCCCC(C)C)OC1=O (configuration not stated),/,/,/,77*
COC(=O)C1=C(C)N(Cc2ccccc2)C(=O)NC1c1ccccc1F (configuration not stated),6,12,0,/
Cc1ccc(C(=O)CC2(O)C(=O)N(Cc3cccc4ccccc34)c3ccccc32)o1 (configuration not stated),36,17,/,/
C[C@@H]1CN([C@H](C)CO)C(=O)c2cccc(NC(=O)c3nc4ccccc4s3)c2O[C@H]1CN(C)Cc1ccc(C(F)(F)F)cc1,101*,25,-4,-13
Cc1ccc(S(=O)(=O)Nc2ccc3c(c2)C(=O)N([C@H](C)CO)C[C@H](C)[C@H](CN(C)Cc2ccc(C(=O)Nc4ccccc4N)cc2)O3)cc1,?,4,0,/
COc1cc(NC(=O)COc2cccc(C)c2C)ccc1NC(=O)c1ccccc1Cl,26,-25,1,/
CC(=O)CCc1c(C)[nH]c2ccccc2c1=O,13,-19,/,/
C=C(C)C1Cc2cc(C(C)=O)ccc2O1 (configuration not stated),/,/,/,-17
C[C@H]1CN([C@@H](C)CO)C(=O)c2cc(NC(=O)Nc3ccc(C(F)(F)F)cc3)ccc2O[C@H]1CN(C)C(=O)NC1CCCCC1,103*,36,-3,-15
CCn1c(SCC(=O)Nc2ccc(Br)c(C)c2C)nnc1-c1ccccc1C,22,16,1,/
COc1cccc(OC)c1C(=O)NC(=S)Nc1cccc(-c2nn3c(C)nnc3s2)c1,122*,39,-3,/
C[C@@H]1CN([C@@H](C)CO)C(=O)c2cccc(NC(=O)Nc3ccc4c(c3)OCO4)c2O[C@H]1CN(C)Cc1ccc2c(c1)OCO2,93*,5,-10,-45
SMILES,NOMO-1 viab,MITF inhib,PD-1 reversal,Shh pathway inh
CC1(C)Cc2c(sc3ncn4nc(-c5ccccc5)nc4c23)C(C)(C)N1,117*,18,-2,-13
O=C(C1CCCO1)N1N=C(c2c(-c3ccccc3)c3cc(Cl)ccc3[nH]c2=O)CC1c1ccco1 (configuration not stated),93*,8,-4,/
O=C(/C=C/Oc1ccc(Cl)cc1)c1ccc(Br)cc1,117*,4,-2,14
CC(=O)OC[C@]12[C@H](OC(C)=O)[C@H](OC(=O)c3ccccc3)[C@@H]3[C@@H](OC(C)=O)[C@]1(OC3(C)C)[C@H](C)C[C@H](OC(C)=O)[C@@H]2OC(C)=O,46,-18,-2,16
CC(C)=CCC1C(=O)C(=O)c2ccccc2C1=O (configuration not stated),28,3,/,-19
Cc1nc(N=C(N)N)nc2ccccc12,89*,21,0,-5
O=C(c1ccco1)N1N=C2c3ccccc3CCC2C1c1ccc(F)cc1 (configuration not stated),48,40,0,34
C[C@@H]1CN([C@H](C)CO)C(=O)c2cc(NS(=O)(=O)c3ccccc3)ccc2O[C@H]1CN(C)Cc1ccc(C(=O)Nc2ccccc2N)cc1,48,3,-3,/
O=C(ON1C(=O)c2ccccc2C1=O)c1ccco1,115*,-1,-3,/
CCN=C(Nc1ccc(C(C)(C)C)cc1)SCC1CC1,-1,-15,1,/
C[C@@H]1CCCCO[C@@H](CN(C)S(C)(=O)=O)[C@@H](C)CN([C@H](C)CO)C(=O)c2cc(NS(=O)(=O)c3ccc(F)cc3)ccc2O1,15,1,1,74*
C[C@H](CO)N1C[C@H](C)[C@H](CN(C)Cc2ccc(C(F)(F)F)cc2)Oc2c(NC(=O)Nc3ccccc3)cccc2C1=O,48,1,/,-28
CCCCC1(Cc2ccccc2)C(=O)Nc2ccccc2C1=O (configuration not stated),44,27,-2,/
C=C(C)[C@@H]1CC[C@]2(C(=O)O)CC[C@]3(C)[C@H](CC[C@@H]4[C@@]5(C)CC[C@H](O)C(C)(C)[C@@H]5CC[C@]43C)[C@@H]12,105*,38,/,-3
CSc1nc2sc3c(c2c2nnc(SCC(=O)Nc4ccccc4)n12)CCC3,129*,80,-4,/
CC(CNC1CCCCC1)OC(=O)c1ccccc1 (configuration not stated),22,11,/,-55
C/C=C(\C)C(=O)OC1C(OC(=O)/C=C(/C)CC(=O)O)C2(CO)C(O)CC3(C)C(=CCC4C5(C)CCC(OC6OC(C(=O)O)C(O)C(OC7OC(C)C(O)C(OC8OC(CO)C(O)C(O)C8O)C7O)C6O)C(C)(C)C5CCC43C)C2CC1(C)C (configuration not stated),122*,98*,-39,97*
O=C(NCC[C@@H](CNC(=O)c1cccc(O)c1O)NC(=O)c1cccc(O)c1O)c1cccc(O)c1O,120*,17,-5,24
CCOC(=O)c1nc2c(o1)NC(N)=C(C#N)C2c1ccc(Cl)cc1 (configuration not stated),95*,-2,0,12
CCc1ccc(O)c(NC(=S)NC(=O)COc2ccc(C)cc2C)c1,120*,47,/,/
C[C@H](CO)N1C[C@H](C)[C@H](CN(C)S(=O)(=O)c2ccc(F)cc2)Oc2c(NC(=O)Nc3cccc4ccccc34)cccc2C1=O,72,41,-3,75*
C(=N\C(/N=C/c1ccccc1)c1ccccc1)/c1ccccc1,13,3,2,-24

# Screens (PubChem BioAssay)
